These results are taken from PubChem BioAssay AID1272365 (Small Molecule Screening Facility, UW Madison, 2018).

Several values for one entry are separate records, joined by “and”; a condition that tells them apart may be missing. Identical values can stand only once. Screen size: about 430,000 compounds; about 2,600 (0.6%) were called active. Rule as the data show it: active = inhibition mostly above about 37% (no sharp cut-off); inactive = mostly below about 20%. The sample as a whole holds a higher share of actives than the screen did.

The assay relates to PriA–SSB C-terminal tail interaction (Klebsiella pneumoniae). Nature of the assay: inhibitors of Klebsiella pneumoniae PriA binding to SSB C-terminal tail, primary screen, biochemical, AlphaScreen (AID 1272365).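 Also: plate controls were negative control peptide for no effect and reference peptide for full effect.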 The following applies: AlphaScreen SSBct-PriA binding, biotinylated peptide; at 33 µM, stronger effect = higher value. A general note: Bead proximity is the source of the signal in Alpha formats.
Broadly, the inhibition is the relative decrease from the control value, in per cent. In the case of `Cc1nc(N2CCCC2)nc(C)c1NC(=O)c1cccc(Cl)c1`, the inhibition is -6% (inactive). Consider `O=C(c1cc(-c2ccco2)nc2ccccc12)N(Cc1nnc(-c2ccc(Cl)cc2)o1)C1CC1`, for which the inhibition was 38.9% (active). In the case of `O=C(CSc1ccc(-c2cccnc2)nn1)NCCc1ccccc1` it was -2% (inactive). As for `O=C(NCC(F)(F)F)C1CCN(c2cc(-n3cncn3)ncn2)CC1`, the inhibition is 4% (inactive). With `CSc1ccccc1NC(=O)C(=O)NCCC(O)c1ccc2c(c1)OCO2` (stereo not given) the figure was 13% (inactive); with `COc1c2ccc(C(=O)NCC3CCCN3c3nc4ccccc4o3)cc2nn1C` (stereo not given), -11% (inactive); with `CCc1ccc(Nc2ccc([N+](=O)[O-])c3nonc23)cc1`, 79.3% (active). In the case of `COc1ccccc1CNC(=O)CSc1nc2c(-c3ccccc3)c[nH]c2c(=O)n1C1CC1` it was -8% (inactive); in that of `COc1ccc(OC)c(C(=O)Nc2nnc(Cc3ccc(Cl)s3)o2)c1`, -12% (inactive); in that of `COc1ccc(-c2cnc(SCC(=O)Nc3nccs3)n2-c2cccc(Cl)c2)cc1`, -6% (inactive). With `CC(OC(=O)CN1C(=O)COc2ccccc21)C(=O)NCc1ccc(F)cc1` (stereo not given) the figure was 4.53% (inactive).

Turning to `Cc1cccc2[nH]c(COc3ccc(F)cc3)nc12`, the inhibition is -4% (inactive). In the case of `Cc1c(CCOC(=O)C23CC4CC(CC(C)(C4)C2)C3)sc[n+]1Cc1ccc([N+](=O)[O-])cc1` it was 39% (active); in that of `O=C(c1cc(-c2cccs2)on1)N1CCC[C@H](Cc2nc(-c3ccsc3)no2)C1`, 3% (inactive). With `CC1=NN(CCN2CCN(c3ccc(F)cc3)CC2)c2nc3c(c(=O)n(C)c(=O)n3C)n2C1` the figure was 6% (inactive) and -7% (inactive); with `O=C(CCN1CCOCC1)N1N=C(c2ccccc2)CC1c1cccc([N+](=O)[O-])c1` (stereo not given), 8% (inactive).

Take `CCCN1CCCc2cc(CCNC(=O)CCC3CCCC3)ccc21`: the inhibition is 63% (active). With `CCCC(=O)OCC(=O)Nc1cc(Cl)ccc1[N+](=O)[O-]` the figure was 42.6% (active); with `Cc1cc(NC(=O)CSc2nnc(CNC(=O)c3cccs3)o2)no1`, -5% (inactive).

Turning to `O=C(Oc1cccc(C(=S)N2CCOCC2)c1)c1cccc(Cl)c1`, the inhibition is 45.9% (active).

For `CC(=NNC(=O)c1ccc(F)cc1)c1ccccn1`, the inhibition is -1.36% (inactive). In the case of `Cc1ccc(Cl)cc1-n1ccn(CC#N)c(=O)c1=O` it was -5% (inactive); in that of `CCSc1ccccc1C(=O)N1CCN(c2ncnc3c2nnn3C)CC1`, -12% (inactive); in that of `C=CCOc1ccc(C(O)=C2C(=O)C(=O)N(CCOC)C2c2cccnc2)cc1` (stereo not given), 0.46% (inactive). In the case of `CCOc1ccc(-c2ccc(=O)n(CC(=O)N3CCOCC3)n2)cc1` it was -1% (inactive). For the compound `COc1ccc(-c2ccc(CCC(=O)O)n2NC(=O)c2ccc(C(C)(C)C)cc2)cc1`, the inhibition was -5.78% (inactive). In the case of `Oc1ccc(CN2CCCCCC2)c2cccnc12` it was 124% (active); in that of `COc1ccc(OCc2nc(-c3ccccn3)n[nH]2)cc1`, 101% (active).

Consider `CC1(C)N=C(c2ccccn2)C(C)(C)N1O`, for which the inhibition was -5.91% (inactive).

For `CC(=NNC(=O)c1c(Cl)c(C)nn1C)c1cccc(NC(=O)C2CCCC2)c1`, the inhibition is 2.34% (inactive). In the case of `O=C(Nc1cccc(-c2nc3ccccc3s2)c1)c1ccc([N+](=O)[O-])cc1` it was -2% (inactive); in that of `N#CCSc1ncc(-c2ccc(Br)cc2)n1-c1ccc(F)cc1`, 7% (inactive); in that of `O=C1C(=O)N(CN2CCN(C(c3ccccc3)c3ccccc3)CC2)c2ccccc21`, -1% (inactive). With `O=C1CCCC(=O)N1CCS(=O)(=O)N1CCC(c2nnc(-c3ccco3)s2)CC1` the figure was -4% (inactive). Turning to `O=C(Cc1ccc(F)cc1)NCCn1nc(C(F)(F)F)c2c1CCCC2`, the inhibition is 10% (inactive).

As to `O=C(c1ccc(=O)[nH]n1)N1CCCC(Cc2nc(-c3ccsc3)no2)C1` (stereo not given), the inhibition was -8% (inactive). With `O=C(NCCc1ccoc1)C(=O)Nc1ccc(F)cc1F` the figure was 8% (inactive); with `COc1ccc(CCC(=O)N2CCC(Oc3cc(C)oc(=O)c3)C2)cc1Br` (stereo not given), 4% (inactive); with `COC1(CNC(=O)C2CCN(S(C)(=O)=O)CC2)CCSC1` (stereo not given), -5% (inactive). With `COC(=O)N1CCc2c(sc(NC(=O)c3cccc(N4C(=O)CCC4=O)c3)c2C#N)C1` the figure was -11% (inactive); with `Cc1cc(SCC(=O)N2CCCc3ccccc32)n2ncc(-c3ccccc3)c2n1`, -7% (inactive); with `Cc1noc(CNC(=O)NCc2cccs2)n1`, -6% (inactive). In the case of `CCOC(=O)CNC(=O)CSc1ccc2nnc(-c3cccnc3)n2n1` it was 2.63% (inactive); in that of `Cc1ccc(CN2CC(C(=O)N3CCN(S(=O)(=O)c4ccccc4)CC3)CC2=O)cc1` (stereo not given), -17.9% (inactive).

Consider `O=C(CNc1ccc2ccccc2c1)NN=Cc1ccc(C(=O)O)cc1`, for which the inhibition is 13.8% (inactive). In the case of `COc1ccc(NC(=O)Nc2nnc(SCC(=O)Nc3cccc([N+](=O)[O-])c3)s2)cc1` it was -16% (inactive). With `Cc1ccccc1OCC(=O)NCCS(=O)(=O)N1CCN(Cc2ccccc2)CC1` the figure was -5% (inactive); with `Cc1ccc(NC2=NC(c3ccccc3)n3c(nc(C)cc3=O)N2)cc1` (stereo not given), -5.57% (inactive).

Consider `CC(=O)c1sc(NC(=O)COc2ccc(Cl)cc2)nc1C`, for which the inhibition was -10% (inactive). In the case of `CCOC(=O)CSc1ncc(-c2ccc(OC)cc2)n1-c1ccccc1C` it was 53% (active). With `COCCN1CCCc2ccc(NC(=O)c3cccc(OC)c3)cc21` the figure was 53% (inactive); with `Cc1cc(=O)n(CC(=O)Nc2ccc(C(F)(F)F)cc2)c(-c2ccncc2)n1`, -28% (inactive).

Regarding `O=C(Cc1cc(=O)[nH]c(SCc2cccc(Cl)c2)n1)Nc1ccc2c(c1)OCCO2`, the inhibition was 12% (inactive). For the compound `COc1ccc(CCC(=O)NCCCn2nc(-c3ccccc3)ccc2=O)cc1`, the inhibition was 2% (inactive).

In the case of `O=C(Nc1nnc(C2CC2)s1)c1ccccn1`, the inhibition is 90.3% (active). With `O=C(NCC1(c2ccsc2)CCCC1)Nc1cccs1` the figure was 53% (active); with `O=C(Cc1csc(SCc2ccc(Cl)cc2)n1)Nc1ccc2c(c1)OCO2`, 1% (inactive); with `Cc1cc(C)c(S(=O)(=O)NCCC(=O)NCc2cccnc2)cc1N(C)S(C)(=O)=O`, -9% (inactive).

Turning to `CCOc1ccc2nc(N(Cc3ccncc3)C(=O)Cc3ccc(F)cc3)sc2c1`, the inhibition is 13% (inactive). With `Cc1c(N)nc(-c2ccccn2)nc1Cl` the figure was 47.3% (inactive); with `O=C(c1ccc(F)cc1)c1cn(Cc2ccc(F)cc2)c2cc3c(cc2c1=O)OCCO3`, 115% (active). In the case of `Cc1noc(C)c1CC(=O)NCCn1cnc2ccsc2c1=O` it was -1% (inactive); in that of `COc1ccc(CCS(=O)(=O)NCC(=O)N2CCOC(c3ccccc3)C2)cc1` (stereo not given), 2% (inactive). In the case of `COc1cccc(NC(=O)C2C(c3ccccc3)C2(Cl)Cl)c1` (stereo not given) it was -12.2% (inactive).

Take `S=c1[nH]nc(COc2ccccc2)o1`: the inhibition is -8% (inactive). In the case of `CN(C)c1nn(CC(=O)NCc2ccc3c(c2)OCO3)cc1-c1ccc(Cl)cc1` it was 1% (inactive); in that of `COc1ccccc1CCNC(=O)CSc1ccc(-c2ccccn2)nn1`, 81.7% (active). With `OC(COc1ccc2c(c1)CCC2)CN1CCN(c2cccc(Cl)c2)CC1` (stereo not given) the figure was -11% (inactive). For the compound `Cc1ccc(NC(=O)CCc2csc(NC(=O)c3ccc(=O)[nH]c3)n2)cc1Cl`, the inhibition was -9% (inactive).

With `Cc1cc(OCC(=O)NCCc2ccccc2)ccc1C(C)C`, the inhibition was -16% (inactive) and -56% (inactive). `Cc1cc(NC(=O)C(C)(C)Oc2ccc(Cl)cc2)n(-c2nc3c(c(=O)[nH]2)CCC3)n1`: the inhibition is -1% (inactive). Take `Cc1ccc(OCC(=O)Oc2ccccc2[N+](=O)[O-])cc1`: the inhibition was -0.19% (inactive). In the case of `COc1cccc2cc(C(=O)Nc3ccc4nc(N5CCN(C)CC5)sc4c3)oc12` it was -6% (active); in that of `Cc1cccc(C(=O)Nc2nnc(Cc3c[nH]c4ccccc34)s2)c1`, 6.73% (inactive); in that of `COc1ccc(S(=O)(=O)NCc2ccccc2-c2ccsc2)cc1Cl`, -26% (inactive). In the case of `Nn1c(SCC(=O)NC2CCCCC2)nnc(CCC(=O)O)c1=O` it was -5% (inactive).

In the case of `O=C(Nc1nnc(C2CCCO2)o1)c1cc2ccccc2oc1=O` (stereo not given), the inhibition is 4% (inactive). In the case of `Cc1ccc(OCc2ccc(-c3nc(C#N)c(N4CCCCCC4)o3)o2)cc1`, the inhibition was 39.5% (inactive). In the case of `O=C(COc1ccccc1F)NNC(=O)c1ccc(N2CCCCC2)c([N+](=O)[O-])c1` it was 13.6% (inactive); in that of `C/C(=N/N=C1/NC(=O)CS1)c1ccccc1`, -2% (inactive). In the case of `COC(=O)c1ccc2c(=O)n(CCCC(=O)NCc3cccs3)c(=S)[nH]c2c1` it was -3% (inactive).

For the compound `O=C(CN1C(=O)COc2ccccc21)Nc1ccc(F)cc1`, the inhibition was 48.3% (active). In the case of `Cc1cccc(CCNS(=O)(=O)c2ccc3c(c2)NC(=O)CO3)c1` it was 1.31% (inactive). In the case of `O=C(O)/C=C\C(=O)NCc1ccc2c(c1)OCO2` it was -5% (inactive); in that of `Cc1cnc(-c2ccccn2)nc1N`, 151% (active); in that of `Brc1c(-c2ccccc2)nc2n1CCC2`, 57% (active). With `CS(=O)(=O)c1ccccc1C(=O)N1CCN(c2ccccc2)CC1` the figure was 0% (inactive); with `COC(=O)c1ccc(C=NN2C(C)CCCC2C)cc1` (stereo not given), 14.5% (inactive).

As to `CCN(CC)c1ccc(C=NNC(=O)c2c[nH]c3ccccc23)cc1`, the inhibition is 16.7% (inactive).

Turning to `CC(C)(C)NC(=O)COC(=O)c1cc(Cl)ccc1[N+](=O)[O-]`, the inhibition was 6.97% (inactive). `CCCN1CCCc2cc(CCNS(=O)(=O)c3ccc(NC(C)=O)cc3)ccc21`: the inhibition is 85% (active).

Turning to `NC(=O)C1CCN(C(=O)N[C@H]2CC(=O)N(c3ccc(F)cc3)C2)CC1`, the inhibition is 2% (inactive). For the compound `Cc1cccc(NC(=O)Nc2ccc(Nc3ccc(-n4cccn4)nn3)cc2)c1C`, the inhibition was 66% (active) and 33% (inactive). In the case of `COc1cc(OC)c2ccc(=O)oc2c1C(CCN1CCN(c2ccccc2)CC1)c1ccc2c(c1)OCO2` (stereo not given) it was 41.6% (active); in that of `COC(=O)c1ccc(NC(=O)C2CCCN(c3ccc(-c4ccc(F)cc4)nn3)C2)cc1` (stereo not given), -17% (inactive). In the case of `O=C(NCC(O)(c1ccccc1)C(F)(F)F)C(=O)Nc1ccccc1` (stereo not given) it was -3% (inactive); in that of `Cc1ccc2cc(C)c(N3CCC(C)CC3)nc2c1`, -34.6% (inactive); in that of `Cc1nc2nc(COc3ccccc3)[nH]n2c(=O)c1C`, -10.1% (inactive).

As to `Cn1ccc(C(=O)Nc2ccc(F)cc2)n1`, the inhibition is 8% (inactive). With `Cc1onc(-c2ccccc2Cl)c1C(=O)NCCn1ccc2ccccc21` the figure was 5% (inactive) and 69.4% (active).
